In PubChem BioAssay (NCI) one finds growth inhibition data, which are given here for 33 compounds.

This is part of a sample that, as a whole, favours compounds with a hit. Of some 79,000 tested, about 15% had one in any assay. A number with no mark means an inactive call. Activity calls are given as the source filed them. Cut-off read from the data, not from the text of the source: active = growth inhibition above about 70%; inactive = the rest.

The nature of the first assay: NCI Yeast Anticancer Drug Screen. Data for the rad18 strain (AID 177). The settings on record: S. cerevisiae rad18 mutant growth inhibition; at 11.0 µM; hits give high values. The method, boiled down:
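Readout: growth inhibition vs vehicle controls. Cells: genetically altered yeast strain, DNA repair defect.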
For `CN(C)CC(CN(C)C)C(=O)/C=C/c1ccc(Cl)cc1Cl`, the growth inhibition was 14%.
Same read-out and setting: to `c1ccc2c(c1)ccn2CCc1c[nH]c2ccccc12` belongs -23%.
The same measure, in the same setting: to `Cc1ccccc1NC(=O)c1c(C)oc2c1C(=O)c1ccccc1C2=O` belongs -17%; to `CC(C)OC(=O)NNc1c(Cl)cc(Cl)cc1Cl`, 33%.
On the same count and under the same terms, to `CCC(OC(C)=O)C1CC(C(C)C)CCC1C` (stereo unspecified) belongs 4%; to `O=S(=O)(c1cccc(C(F)(F)F)c1)N1c2ccccc2-n2cccc2C1c1cccnc1` (stereo unspecified), 85% (active).
Turning to `c1ccc(-c2cc(C3CO3)c3ccccc3n2)cc1` (stereo unspecified), the growth inhibition was 53%.
The same measure, in the same setting: to `COc1ccc(/C=C2\SC(=S)N(/C=C3\C(=O)N(c4ccccc4)N=C3C)C2=O)cc1OC` belongs 37%; to `CC1=CC(=C(c2ccc(N)c(C)c2)c2ccc(N)c(C)c2)C=CC1=N`, 20%.
Turning to `CC1C(c2ccccc2)SC(=N)N1C` (stereo unspecified), the growth inhibition was -2%.
Same read-out and setting: to `CC(/C=C/c1ccc([N+](=O)[O-])o1)=N/N1CC(CN2CCOCC2)OC1=O` (stereo unspecified) belongs 97% (active).
For the compound `C=CC(C)(C)N1C(=O)C(C(C)=O)=C(O)C1Cc1c[nH]c2ccccc12` (stereo unspecified), the growth inhibition was -1%.
Same read-out and setting: to `O=C1c2cccc3cccc(c23)C(=O)N1CCNCCN1C(=O)c2cccc3cccc(c23)C1=O` belongs -1%.
Still for that read-out and setting: to `Cc1ccc([N+](=O)[O-])c2c(NCCC[N+](C)(C)[O-])c3ccccc3nc12` belongs 90% (active).
For `COC(=O)C(Cc1c[nH]c2ccccc12)N1CN(C)c2ccccc2C1=O` (stereo unspecified), the growth inhibition was 3%.
As for `O=C(/N=N/C(=O)Oc1ccccc1)Oc1ccccc1`, the growth inhibition is -72%.
As for `COc1cc([C@@H]2c3cc4c(cc3[C@@H](NC(=O)NO)[C@H]3COC(=O)[C@H]23)OCO4)cc(OC)c1O`, the growth inhibition was 17%.
Still for that read-out and setting: next, `CC1(C)CC(=O)C(/C=N/c2nc(-c3ccc(Br)cc3)cs2)=C(O)C1`: 37%; `CCOC(=O)/C(=C/c1cccc(Cl)c1)N(CC)CC`: 17%.
Consider `CC(C)OC(=O)NNc1cccc(Cl)c1`, for which the growth inhibition was 98% (active).
Take `CCC(=O)C1=C(O)c2cc(OC)ccc2CC1C(=O)OC` (stereo unspecified): the growth inhibition was 2%.
Still for that read-out and setting: next, `O=S(=O)(NC1CCCC(c2ccccc2)C1)c1ccccc1` (stereo unspecified): 1%; `COc1ccc2nc3cccc([N+](=O)[O-])c3c(NCCCCCC(=O)O)c2c1`: 96% (active).
Same read-out and setting: next, `CCO/C=C1\SC(=S)N(c2ccc(OCC)cc2)C1=O`: -32%.
Still for that read-out and setting: to `COC(=O)c1ccccc1N=NNc1cccc(SC)c1` belongs 11%.
`CC1=NN(C(=O)c2ccccc2O)C(=O)/C1=C/c1ccco1`: the growth inhibition is 48%.
The same measure, in the same setting: next, `COc1ccccc1NC(=O)c1ccc(Cl)cc1`: 1%.
On to `CC(C)=CCC/C(C)=C/CN1C(=O)C=CC1=O`, for which the growth inhibition was 99% (active).
With `O=C1CSC(c2ccccc2)N1c1ccc(-c2ccc(-n3c(-c4ccccc4)nc4ccccc4c3=O)cc2)cc1` (stereo unspecified), the growth inhibition is 8%.
Still for that read-out and setting: next, `N#CC1OB(O)c2ccccc21` (stereo unspecified): 1%; `O=C(NCCNCCNC(=O)c1cc(-c2ccccc2)nc2ccccc12)c1cc(-c2ccccc2)nc2ccccc12`: -3%; `Brc1ccc(B2Nc3ccccc3N2)cc1`: 13%.
Still for that read-out and setting: to `CCOP(=O)(OCC)/C(C#N)=C/c1cccc(Oc2ccccc2)c1` belongs 53%.

Still in this assay, the particulars now being: S. cerevisiae rad18 mutant growth inhibition; at 33.0 µM; hits give high values.
As for `CN(C)CC(CN(C)C)C(=O)/C=C/c1ccc(Cl)cc1Cl`, the growth inhibition is 98% (active).
Still for that read-out and setting: to `c1ccc2c(c1)ccn2CCc1c[nH]c2ccccc12` belongs 9%.
With `Cc1ccccc1NC(=O)c1c(C)oc2c1C(=O)c1ccccc1C2=O`, the growth inhibition was -8%.
Still for that read-out and setting: next, `CC(C)OC(=O)NNc1c(Cl)cc(Cl)cc1Cl`: 40%; `CCC(OC(C)=O)C1CC(C(C)C)CCC1C` (stereo unspecified): 11%.
In the case of `O=S(=O)(c1cccc(C(F)(F)F)c1)N1c2ccccc2-n2cccc2C1c1cccnc1` (stereo unspecified), the growth inhibition was 93% (active).
The same measure, in the same setting: next, `c1ccc(-c2cc(C3CO3)c3ccccc3n2)cc1` (stereo unspecified): 89% (active).
The same measure, in the same setting: to `COc1ccc(/C=C2\SC(=S)N(/C=C3\C(=O)N(c4ccccc4)N=C3C)C2=O)cc1OC` belongs 68%; to `CC1=CC(=C(c2ccc(N)c(C)c2)c2ccc(N)c(C)c2)C=CC1=N`, 35%; to `CC1C(c2ccccc2)SC(=N)N1C` (stereo unspecified), -3%.
Still for that read-out and setting: to `CC(/C=C/c1ccc([N+](=O)[O-])o1)=N/N1CC(CN2CCOCC2)OC1=O` (stereo unspecified) belongs 97% (active).
Take `C=CC(C)(C)N1C(=O)C(C(C)=O)=C(O)C1Cc1c[nH]c2ccccc12` (stereo unspecified): the growth inhibition was 9%.
On the same count and under the same terms, to `O=C1c2cccc3cccc(c23)C(=O)N1CCNCCN1C(=O)c2cccc3cccc(c23)C1=O` belongs -1%; to `Cc1ccc([N+](=O)[O-])c2c(NCCC[N+](C)(C)[O-])c3ccccc3nc12`, 94% (active); to `COC(=O)C(Cc1c[nH]c2ccccc12)N1CN(C)c2ccccc2C1=O` (stereo unspecified), 18%.
As to `O=C(/N=N/C(=O)Oc1ccccc1)Oc1ccccc1`, the growth inhibition was -58%.
Regarding `COc1cc([C@@H]2c3cc4c(cc3[C@@H](NC(=O)NO)[C@H]3COC(=O)[C@H]23)OCO4)cc(OC)c1O`, the growth inhibition was -1%.
On to `CC1(C)CC(=O)C(/C=N/c2nc(-c3ccc(Br)cc3)cs2)=C(O)C1`, for which the growth inhibition is 96% (active).
On the same count and under the same terms, to `CCOC(=O)/C(=C/c1cccc(Cl)c1)N(CC)CC` belongs 35%; to `CC(C)OC(=O)NNc1cccc(Cl)c1`, 98% (active); to `CCC(=O)C1=C(O)c2cc(OC)ccc2CC1C(=O)OC` (stereo unspecified), 8%.
Still for that read-out and setting: next, `O=S(=O)(NC1CCCC(c2ccccc2)C1)c1ccccc1` (stereo unspecified): 3%; `COc1ccc2nc3cccc([N+](=O)[O-])c3c(NCCCCCC(=O)O)c2c1`: 97% (active); `CCO/C=C1\SC(=S)N(c2ccc(OCC)cc2)C1=O`: -21%.
On to `COC(=O)c1ccccc1N=NNc1cccc(SC)c1`, for which the growth inhibition was 94% (active).
On the same count and under the same terms, to `CC1=NN(C(=O)c2ccccc2O)C(=O)/C1=C/c1ccco1` belongs 86% (active).
Same read-out and setting: to `COc1ccccc1NC(=O)c1ccc(Cl)cc1` belongs 3%; to `CC(C)=CCC/C(C)=C/CN1C(=O)C=CC1=O`, 99% (active).
On the same count and under the same terms, next, `O=C1CSC(c2ccccc2)N1c1ccc(-c2ccc(-n3c(-c4ccccc4)nc4ccccc4c3=O)cc2)cc1` (stereo unspecified): 15%.
Regarding `N#CC1OB(O)c2ccccc21` (stereo unspecified), the growth inhibition was 2%.
On the same count and under the same terms, to `O=C(NCCNCCNC(=O)c1cc(-c2ccccc2)nc2ccccc12)c1cc(-c2ccccc2)nc2ccccc12` belongs -2%.
On the same count and under the same terms, next, `Brc1ccc(B2Nc3ccccc3N2)cc1`: 23%; `CCOP(=O)(OCC)/C(C#N)=C/c1cccc(Oc2ccccc2)c1`: 97% (active).
